About 280 (8.5%) of roughly 3,300 compounds were called active. What follows is part of a selection rich in actives, with near analogues and random picks from the rest. Unmarked numbers belong to inactive results.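 Rule for the calls: active = mean growth inhibition over the two runs of 50% or more; inactive = mean growth inhibition under 50%.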

A short description of this assay: A549 NSCLC cell proliferation inhibitors – ATP luminescence, human non-small cell lung line, primary screen (AID 371).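 Note: compound exposure lasted 72 h before the ATP read; 0% = untreated cell signal and 100% = no luminescence left.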 The conditions noted are these: at 10 µM, hits give high values.
In the case of `COC(=O)CN1C2(C#N)CCCCC2CC2CCCCC21C#N` (stereo not drawn), the growth inhibition was 5.83%.

For `COc1ccc(CC(=O)OCN2C(=O)c3ccccc3C2=O)cc1`, the growth inhibition was 2.96%.

On to `COc1cccc(/C=C2/CN(C)CC3=C2OC(N)=C(C#N)C3c2cccc(OC)c2)c1` (stereo not drawn), for which the growth inhibition is 67.5% (active).

For the compound `COc1cccc(OC)c1OCCN1CCN(C(=O)c2ccco2)CC1`, the growth inhibition is 2.2%.

As to `Cc1[nH]c2ccc(F)cc2c(=O)c1SC(F)(F)C(F)C(F)(F)F` (stereo not drawn), the growth inhibition is 35.6%.

Regarding `Cc1nnc2n(Cc3ccccc3)c(=O)c3c4c(sc3n12)COC(C(C)C)C4` (stereo not drawn), the growth inhibition was 72.3% (active).

On to `CCOC(=O)/C(C#N)=C1/SC(CCO)C(=O)N1c1ccccc1` (stereo not drawn), for which the growth inhibition was -8.59%.

`CSc1nc2sc3c(c2c2nnnn12)CC(C)(C)OC3`: the growth inhibition was 9.43%.

As to `CCCCCC(=O)N1CC2(CC)CN(C(=O)CCCCC)CC(CC)(C1)C2=O`, the growth inhibition is 14.3%.

Regarding `O=S1(=O)C[C@@H](N2CCOCC2)[C@H](N2CCOCC2)C1`, the growth inhibition was 3.83%.

As to `COc1cc(C2NC(=O)NC(C)=C2C(=O)Nc2cccc(C)c2C)cc(OC)c1OC` (stereo not drawn), the growth inhibition is 0.87%.

`C/C=C(/C(=C/C)c1ccc(O)cc1)c1ccc(O)cc1`: the growth inhibition is 50.9% (active).

In the case of `N#Cc1ccc(-c2cccnc2)nc1SCC(=O)Nc1sc2c(c1C#N)CCC2`, the growth inhibition was 14.6%.

Regarding `CSc1nnc2n(C3CCCCC3)c(=O)c3c4c(sc3n12)CCCC4`, the growth inhibition is 6.35%.

Regarding `CN(C)c1ccc(C2C3C(=O)N(c4ccc(C(=O)O)cc4)C(=O)C3ON2c2ccccc2)cc1` (stereo not drawn), the growth inhibition is 4.19%.

Turning to `O=c1c2c3c(sc2n2cnnc2n1Cc1ccccc1)CN(Cc1ccccc1)CC3`, the growth inhibition is 70.5% (active).

For `COc1ccc(OC)c(NS(=O)(=O)c2ccc(N3CCCC3=O)cc2)c1`, the growth inhibition was 62.5% (active).

As for `CCCCCSc1nc(C)c(CC(=O)O)c(=O)[nH]1`, the growth inhibition is -2.49%.

`CN1CCc2c(C#N)c(N3CCCCC3)nc(NCc3ccccc3)c2C1`: the growth inhibition is 90.4% (active).

Take `Cc1nc(NS(=O)(=O)c2ccccc2)sc1NC(=O)OC(C)C`: the growth inhibition is 3.58%.

Turning to `COc1cc(/C=C/C(=O)CC(=O)/C=C/c2ccc(O)c(OC)c2)ccc1O`, the growth inhibition was 75.3% (active).

As to `N#CC1=C(SCC(=O)c2ccc(Cl)cc2)NC2=C(C(=O)CCC2)C1c1ccco1` (stereo not drawn), the growth inhibition is 80% (active).

Consider `COCCOC(=O)c1c(C)oc2ccc(OC(=O)COc3c(F)c(F)c(F)c(F)c3F)cc12`, for which the growth inhibition is 5.03%.

As to `COc1cccc(NC(=O)CSC2=C(C#N)C(c3ccco3)C3=C(CCCC3=O)N2)c1` (stereo not drawn), the growth inhibition was 60.1% (active).

On to `CCC(NC(=O)Nc1nnc(C(F)(F)F)s1)(C(F)(F)F)C(F)(F)F`, for which the growth inhibition was 81.7% (active).

For the compound `Cc1ccc(NC(=O)CSC2=C(C#N)C(c3ccco3)C3=C(CCCC3=O)N2)cc1` (stereo not drawn), the growth inhibition was 31.5%.

Consider `N#CC1=C(SCC(=O)c2ccccc2)NC2=C(C(=O)CCC2)C1c1ccco1` (stereo not drawn), for which the growth inhibition is 69% (active).

As to `CCN(CC)c1nc(-c2cccc(OC)c2O)nc2ccccc12`, the growth inhibition was 13.8%.

In the case of `O=c1c(-c2ccc3c(c2)OCCO3)c(C(F)(F)F)oc2cc(O)cc(O)c12`, the growth inhibition is 71.1% (active).

Consider `CN(C)CCCOC(=O)C1c2ccccc2Oc2ccccc21`, for which the growth inhibition was 8.41%.

As for `O=C(C1=C(O)C(=O)N(CCCN2CCOCC2)C1c1ccccn1)c1cccs1` (stereo not drawn), the growth inhibition was 1.45%.

Turning to `COc1ccc(C2/C(=C(/O)c3cnn(-c4ccccc4)c3C)C(=O)C(=O)N2CCN(C)C)cc1OC` (stereo not drawn), the growth inhibition is 7.72%.

For `COc1ccc(CN(C#N)c2nc(SC)nc(N(C)C)n2)cc1`, the growth inhibition is 32.9%.

On to `Cc1csc2nc(CSc3nc4ccccc4o3)cn12`, for which the growth inhibition was 29.3%.

In the case of `O=c1c2ccccc2ncn1Cc1ccco1`, the growth inhibition was 1.72%.

As to `CCN(CC)CCNC(=O)c1c(C)oc2cc(Br)c(OC)cc12`, the growth inhibition was 29.2%.

Take `CCOC(=O)CC1=C(C(=O)OCC)C(c2cc(OC)c(OC)cc2OC)C(C#N)=C(N)O1` (stereo not drawn): the growth inhibition is -5.45%.

Consider `CCN(CC)CCN1C(=O)c2ccccc2NC1c1cc(OC)c(OC)c(OC)c1` (stereo not drawn), for which the growth inhibition was 0.59%.

Take `CCN1CCc2c(C#N)c(N3CCOCC3)nc(NCCO)c2C1`: the growth inhibition is 6.84%.

With `COC(=O)c1ccc(=O)n(Cc2ccc3c(c2)OCO3)c1`, the growth inhibition was 8.75%.

With `Oc1ccccc1-c1nc(NCCN2CCOCC2)c2ccccc2n1`, the growth inhibition is 88.2% (active).

On to `COc1cc2nc(N3CCN(C(=O)C4COc5ccccc5O4)CC3)nc(N)c2cc1OC` (stereo not drawn), for which the growth inhibition is 91% (active).

`C/C=C/c1ccccc1OCc1ccc(C(=O)O)o1`: the growth inhibition is 6.28%.

For the compound `O=C(Nc1ccccn1)c1ccc(=O)[nH]n1`, the growth inhibition is 5.88%.

Consider `CCCCSc1nc(O)c(C2OC(=O)c3c2ccc(OC)c3OC)c(=O)n1C` (stereo not drawn), for which the growth inhibition is 4.34%.

As for `Cc1ccc2cc(CNC(C)(C)C)c(=O)[nH]c2c1`, the growth inhibition is -14.5%.

Consider `C=CCN(C(=O)CCC(=O)O)C1CC(=O)N(c2ccc(OCCC)cc2)C1=O` (stereo not drawn), for which the growth inhibition was 34.7%.

For `COc1ccc(OC)c(C2C(C(=O)c3sc(C)nc3C)=C(O)C(=O)N2CCN2CCOCC2)c1` (stereo not drawn), the growth inhibition is 5.82%.

`Cc1ccc2[nH]c3c(c2c1)CN(C(=O)CN1CCCc2ccccc21)CC3`: the growth inhibition was 69% (active).

Turning to `O=c1[nH]c(CN2CCCCC2)nc2c1C1(CCCCC1)Cc1ccccc1-2`, the growth inhibition is -4.24%.

As for `Cn1c(OCc2cccnc2)nc2c1c(=O)n(Cc1ccc(Cl)cc1)c(=O)n2C`, the growth inhibition was 35.5%.

As to `O=C(c1cccc(Cl)c1)N1CCN(C(=O)c2ccccc2F)CC1`, the growth inhibition was 0.26%.

For `COc1ccc(OC)c2c(N)c(C#N)c(C(F)(F)C(F)(F)F)nc12`, the growth inhibition was 2.04%.

Regarding `CC(C)(C)c1nnc2sc(SCC(=O)c3ccccc3)nn2c1=O`, the growth inhibition was -7.24%.

`COn1c(=S)[nH]c2ccccc2c1=O`: the growth inhibition was 3.49%.

`N#Cc1nc(-c2ccccc2Cl)oc1N1CCCCC1`: the growth inhibition is 25.2%.

With `COc1ccc(-c2oc3ncn4nc(COc5ccccc5)nc4c3c2-c2ccc(OC)cc2)cc1`, the growth inhibition was 10.6%.

As to `COc1cc(Cn2ccnc2)c(OC)cc1Cn1ccnc1`, the growth inhibition was 1%.

`Cc1c(C)n(C(=O)CSc2nccn2C)c2ccccc12`: the growth inhibition was -7.69%.

With `COc1ccccc1-c1nn2c(-c3ccco3)nnc2s1`, the growth inhibition is 21.8%.

For the compound `CCN(CC)CCCN1C(=O)C(=O)/C(=C(/O)c2ccc(OC)cc2)C1c1ccco1` (stereo not drawn), the growth inhibition is 1.94%.

As to `N=c1c(C(=O)NCc2ccccc2)cc2c(=O)n3ccccc3nc2n1Cc1ccco1`, the growth inhibition is 90.5% (active).

With `Cc1ccc(-n2ncc3c(N4CCC(C(N)=O)CC4)ncnc32)c(C)c1`, the growth inhibition was 7.75%.

Take `Cn1c(N2CCOCC2)nc2c1c(=O)n(Cc1ccc(Cl)c(Cl)c1)c(=O)n2C`: the growth inhibition is 36.7%.

In the case of `CCCN(CCC)C(=O)CC(c1ccc(F)cc1)c1ccco1` (stereo not drawn), the growth inhibition is 38.5%.

Turning to `O=c1c2sc3nc(N4CCOCC4)c4c(c3c2ncn1Cc1ccco1)CCCC4`, the growth inhibition was 22.7%.

Regarding `COCCNc1nc2c(c(=O)n(Cc3ccc(OC)cc3)c(=O)n2C)n1C`, the growth inhibition was 12.2%.

Regarding `Fc1cnc(N2CCOCC2)nc1NCc1ccccc1`, the growth inhibition was -1.26%.

In the case of `CCc1ccc(NC(=O)CSC2=C(C#N)C(c3ccco3)C3=C(CCCC3=O)N2)cc1` (stereo not drawn), the growth inhibition was 44.8%.

With `CSc1nc(N)nc(SCC(=O)CC(=O)OC(C)C)c1C#N`, the growth inhibition is 7.59%.

With `N#Cc1c(NCCN)nc(NCc2ccccc2)c2c1CCN(Cc1ccccc1)C2`, the growth inhibition is 91.8% (active).

On to `O=C1C2ON(c3ccccc3)C(c3ccncc3)C2C(=O)N1c1ccc(Br)cc1` (stereo not drawn), for which the growth inhibition is -9.58%.

For the compound `O=c1cc(O)nc2n1CCCS2`, the growth inhibition was 2.49%.

Consider `Cn1c(=O)c2c(nc(NCc3ccco3)n2CCc2ccccc2)n(C)c1=O`, for which the growth inhibition is 34.5%.

As to `CCC1CCCCN1c1nc(-c2cccc(OC)c2O)nc2ccccc12` (stereo not drawn), the growth inhibition is 45%.

As to `CN(CCCCCNC(=O)/C=N/O)Cc1ccccc1`, the growth inhibition was -0.65%.

For the compound `CN(CC(O)COc1ccc(OCC(O)CN(C)C2CCCCC2)cc1)C1CCCCC1` (stereo not drawn), the growth inhibition was 50.1% (active).

In the case of `COc1cc(-c2nn3c(-c4cccnc4)nnc3s2)cc(OC)c1OC`, the growth inhibition was 14%.

Turning to `CCCc1cc(-n2ccnc2C)n2c(nc3ccccc32)c1C#N`, the growth inhibition is -0.15%.

Consider `COc1cc(=O)[nH]c(=O)n1CC(=O)c1ccccc1`, for which the growth inhibition was -1.03%.

As to `Cc1cc(SCCC(=O)O)nc2ccccc12`, the growth inhibition is -1.53%.

Turning to `COCCCNc1nc2c(c(=O)[nH]c(=O)n2C)n1CC(O)COc1ccccc1` (stereo not drawn), the growth inhibition is 13.7%.

With `C=C(C)CN1CCN(c2c(CCC#N)c(C)c(C#N)c3nc4ccccc4n23)CC1`, the growth inhibition was 25.9%.

With `COc1ccc(OC)c(C2C(C(=O)c3ccco3)=C(O)C(=O)N2CCCN2CCOCC2)c1` (stereo not drawn), the growth inhibition is 4.05%.

With `O=C(O)/C=C/c1ccc(O)c(O)c1`, the growth inhibition is -1.3%.

Consider `Cc1ccc(C(=O)CSC2=C(C#N)C(c3ccco3)C3=C(CCCC3=O)N2)cc1` (stereo not drawn), for which the growth inhibition was 76.4% (active).

`CCOC(=O)c1[nH]c2ccc(OC)cc2c1C`: the growth inhibition was 12.4%.

On to `CCC(C)Nc1nc(-c2cccc(OC)c2O)nc2ccccc12` (stereo not drawn), for which the growth inhibition was 71.5% (active).

For `Cc1cc2ccccc2cc(C)c1=O`, the growth inhibition was 9.2%.

`O=C(c1ccco1)N1CCN(c2ncnc3c2[nH]c2ccccc23)CC1`: the growth inhibition was 25.7%.

`CN(C)c1ccc(C=NCC2(O)CCOC(C)(C)C2)cc1` (stereo not drawn): the growth inhibition is -1.1%.

Turning to `C=CCn1c(=N)c(C(=O)OCC)cc2c(=O)n3cccc(C)c3nc21`, the growth inhibition is 16.9%.

Take `Cc1cn([C@H]2C[C@H](N=[N+]=[N-])[C@@H](CO)O2)c(=O)[nH]c1=O`: the growth inhibition was 7.02%.

As to `CN(CCCCCC(=O)/C=N/O)Cc1ccccc1`, the growth inhibition was 1.07%.

Regarding `O=C(c1ccc(F)cc1)C1CCN(CCn2c(=O)[nH]c3ccccc3c2=O)CC1`, the growth inhibition was 8.97%.

Consider `Cn1c(=O)oc2cc(C(=O)c3ccccc3)ccc21`, for which the growth inhibition was 13.3%.

In the case of `CN(C=C1C(=O)CC(C)(C)CC1=O)CCN1CCNCC1`, the growth inhibition was 3.03%.

Take `COc1cccc(-c2nnc3sc(-c4ccccc4)nn23)c1`: the growth inhibition is 8.34%.

The values are drawn from PubChem BioAssay AID371 (SRMLSC, 2006).
